Inconclusive results are not listed. The source made the active and inactive calls. How the source made its calls, unless noted: active means hit-call score of the fitted dose curve at least 0.9, where 1 is the maximum; inactive means score below 0.9.

From PubChem BioAssay (EPA / NIEHS) come the findings set out here.

For assay [1], the target named is Bile acid receptor (Homo sapiens) (UniProt Q96RI1). Kind of assay: ATG_FXR_TRANS: Attagene TRANS-FACTORIAL HepG2 Assay for Farnesoid X Receptor (FXR) (AID 2282979; active means hit-call score of the fitted dose curve at least 0.9, where 1 is the maximum;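 further: hits raise reporter mRNA above DMSO so AC50 marks FXR activation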). As to conditions: HepG2 Attagene TRANS FXR-GAL4 reporter transcription. The method, boiled down:
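HepG2 cells were transiently transfected with GAL4-UAS reporters driven by chimeric NR-Gal4 proteins and dosed for 24 h. Reporter mRNA was quantified by RT-PCR, fluorescent labelling, HpaI digestion and capillary electrophoresis, with gain of signal scored versus DMSO.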

Assay [2] can be described thus: ATG_M_06_TRANS: Attagene TRANS-FACTORIAL HepG2 Assay for M06 Transcription Factor (Internal Marker) (AID 2282983; active means hit-call score of the fitted dose curve at least 0.9, where 1 is the maximum). Particulars: HepG2 Attagene TRANS M06 internal marker reporter. The method, boiled down: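 mRNA levels of a reporter transcript, quantified as FAM fluorescence on capillary electrophoresis, served as readout. HepG2 cells expressing exogenous GAL4-chimera reporter constructs were exposed for 24 h. Gain of signal over DMSO was evaluated.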

Assay [3] concerns the target Transcriptional activator Myb (Homo sapiens) (UniProt P10242). The experiment in a line: ATG_Myb_CIS: Attagene CIS-FACTORIAL HepG2 Assay for human Myeloblastosis (Myb) Proto-Oncogene Transcription Factor (AID 2282986). As to conditions: HepG2 Attagene CIS-FACTORIAL Myb reporter transcription; actives raise or lower the signal. The method, boiled down: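 Transiently transfected HepG2 cells, treated 24 h. Reporter mRNA quantified by RT-PCR/capillary electrophoresis; bidirectional fit relative to DMSO.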

Assay [4] addresses Nuclear respiratory factor 1 (Homo sapiens) (UniProt Q16656). The experiment in a line: ATG_NRF1_CIS: Attagene CIS-FACTORIAL HepG2 Assay for human Nuclear Respiratory Factor 1 (NRF1) Orphan Gene (AID 2282987). Particulars: HepG2 NRF1 cis-element reporter, Attagene multiplex; actives raise or lower the signal. The method, boiled down:
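Cells (HepG2, transient MRTU transfection) are exposed to compound for 24 h, then RNA isolated and reporter mRNA amplified and fluorescently labelled. Fragments are separated by capillary electrophoresis; signal change is fitted bidirectionally relative to DMSO.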

Assay [5] can be described thus: ATG_NFI_CIS: Attagene CIS-FACTORIAL HepG2 Assay for human Nuclear Factor I (NFI) (AID 2282989). Particulars: HepG2 cis-regulatory reporter, NFI response element transcription; actives raise or lower the signal. The method, boiled down:
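Transfected HepG2 liver cells, exposed 24 h, supplied total RNA for oligo(dT) reverse transcription and reporter-specific PCR. Labelled, HpaI-cut fragments were sized by capillary electrophoresis; DMSO set the baseline for bidirectional fitting.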

Assay [6] addresses Myc proto-oncogene protein (Homo sapiens) (UniProt P01106). The experiment in a line: ATG_Myc_CIS: Attagene CIS-FACTORIAL HepG2 Assay for human Myelocytomatosis (Myc) Proto-Oncogene Transcription Factor (AID 2282990). As to conditions: HepG2, Attagene cis-reporter transcription factor activity; actives raise or lower the signal. The gist of the method:
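HepG2 cells transiently transfected with multiple cis-promoter-driven reporter transcription units, so endogenous TF activity is read. After 24 h compound exposure, reporter mRNA was quantified by RT-PCR, 6-FAM labelling, HpaI digestion and capillary electrophoresis; bidirectional fit versus DMSO.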

A short description of assay [7]: ATG_NF_kB_CIS: Attagene CIS-FACTORIAL HepG2 Assay for human Nuclear Factor Kappa B (NF-kB) (AID 2282991). As to conditions: HepG2 Attagene cis-factorial NF-kB reporter mRNA; actives raise or lower the signal. The method, boiled down:
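Measures mRNA induction of an NF-kB-responsive cis-element reporter in HepG2 cells transfected with multiple reporter units, sampled 24 h post-dosing; quantified by fluorescence after RT-PCR and capillary electrophoresis, fitted for activation or inhibition against DMSO.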

The nature of assay [8]: ATG_NRF2_ARE_CIS: Attagene CIS-FACTORIAL HepG2 Assay for human Nuclear Factor Erythroid 2 Related Factor 2 (NFR2) response to Antioxidant Response Elements (ARE) (AID 2282992). Particulars: HepG2 Attagene ARE/NRF2 reporter, transcription factor activity; actives raise or lower the signal. The method, boiled down:
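Using transiently transfected HepG2 cells exposed for 24 h, reporter mRNA levels were determined by RT-PCR with fluorescent primer extension and capillary electrophoresis, analysed for gain or loss of signal against DMSO.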

Assay [9] is described as follows: ATG_Oct_MLP_CIS: Attagene CIS-FACTORIAL HepG2 Assay for human Octamer-Binding Transcription Factor (Oct) (AID 2282993). As to conditions: HepG2 Attagene cis-factorial Oct reporter, mRNA; actives raise or lower the signal. The gist of the method: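 Using HepG2 cells bearing transfected cis-reporter constructs, mRNA induction was read after 24 h by fluorescent RT-PCR and capillary electrophoresis, with DMSO defining baseline for gain- or loss-of-signal fits.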

The target of assay [10] is Cellular tumor antigen p53 (Homo sapiens) (UniProt P04637). The experiment in a line: ATG_p53_CIS: Attagene CIS-FACTORIAL HepG2 Assay for human p53 Transcription Factor (AID 2282994). As to conditions: HepG2 p53 cis-element reporter, Attagene mRNA; actives raise or lower the signal. The method, boiled down: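 In HepG2 cells, reporter transcription units under cis-regulatory promoters were transiently introduced. Following 24 h treatment, RNA was processed to labelled, digested cDNA fragments read by capillary electrophoresis; fitting was bidirectional versus DMSO.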
Chain of Cellular tumor antigen p53 (Homo sapiens) (P04637 whole entry, looked up, the tested form may be a part): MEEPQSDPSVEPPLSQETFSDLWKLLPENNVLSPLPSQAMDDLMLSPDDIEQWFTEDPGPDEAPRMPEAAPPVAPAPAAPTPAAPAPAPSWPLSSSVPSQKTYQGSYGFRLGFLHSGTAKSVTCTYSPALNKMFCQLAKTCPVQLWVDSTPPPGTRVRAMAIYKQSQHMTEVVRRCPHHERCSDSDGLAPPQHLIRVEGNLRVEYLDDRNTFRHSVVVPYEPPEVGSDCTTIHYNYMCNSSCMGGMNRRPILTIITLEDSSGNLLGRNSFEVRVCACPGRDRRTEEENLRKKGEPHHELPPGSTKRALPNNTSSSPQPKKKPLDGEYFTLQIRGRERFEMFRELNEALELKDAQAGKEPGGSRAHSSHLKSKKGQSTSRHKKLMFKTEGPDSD

Assay [11] can be described thus: BSK_3C_TissueFactor: BioMAP Diversity Plus: 3C Assay for Tissue Factor Biomarker Activity (AID 2282997). As to conditions: BioMAP 3C HUVEC, tissue factor biomarker readout; actives raise or lower the signal. The gist of the method:
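Tissue Factor measured by ELISA, 24 h after treatment of primary HUVEC in the BioMAP 3C setting.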

Assay [12] is described as follows: BSK_3C_uPAR: BioMAP Diversity Plus: 3C Assay for Urokinase-type plasminogen activator receptor (uPAR) Biomarker Activity (AID 2282998). As to conditions: BioMAP 3C HUVEC, uPAR biomarker ELISA; actives raise or lower the signal. The gist of the method: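 In this endothelial cell-based assay, human umbilical vein primary cells were treated with chemicals and harvested at 24 h. uPAR was quantified using ELISA, with gains or losses fitted relative to DMSO controls.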
(In general: In an ELISA, binding on a coated surface is turned into a signal by an enzyme label.)

Assay [13] addresses Oxysterols receptor LXR-alpha (Homo sapiens) (UniProt Q13133). Kind of assay: ATG_LXRa_TRANS: Attagene TRANS-FACTORIAL HepG2 Assay for human Liver X Receptor alpha (LXRa) (AID 2282980; active means hit-call score of the fitted dose curve at least 0.9, where 1 is the maximum). Particulars: HepG2 Attagene TRANS reporter, LXRa transactivation. The method, boiled down:
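HepG2 cells transiently transfected with GAL4-UAS reporter units for chimeric NR-Gal4 proteins, exposed to chemicals for 24 h. Reporter mRNA quantified by RT-PCR and capillary electrophoresis; gain of signal fitted relative to DMSO.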

For assay [14], the target named is Oxysterols receptor LXR-beta (Homo sapiens) (UniProt P55055). The experiment in a line: ATG_LXRb_TRANS: Attagene TRANS-FACTORIAL HepG2 Assay for human Liver X Receptor beta (LXRb) (AID 2282981; active means hit-call score of the fitted dose curve at least 0.9, where 1 is the maximum). As to conditions: HepG2 Attagene TRANS GAL4-LXRb reporter, mRNA. The gist of the method:
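Measures induction of a Gal4-driven reporter transcript in HepG2 cells expressing an exogenous LXRb-Gal4 fusion. Cells are exposed to compound for 24 h before RNA isolation and RT-PCR with capillary electrophoresis detection.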

The target of assay [15] is Hepatocyte nuclear factor 4-alpha (Homo sapiens) (UniProt P41235). The experiment in a line: ATG_HNF4a_TRANS: Attagene TRANS-FACTORIAL HepG2 Assay for human Hepatocyte Nuclear Factor 4 alpha (HNF4a) (AID 2282982; active means hit-call score of the fitted dose curve at least 0.9, where 1 is the maximum). As to conditions: HepG2 HNF4a transactivation reporter, mRNA readout. The gist of the method:
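In this trans-factorial format, a chimeric HNF4a-GAL4 fusion drives a GAL4-UAS reporter in transfected HepG2 liver cells. After 24 h treatment, reporter mRNA induction is measured by RT-PCR with capillary electrophoresis, relative to DMSO.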

Assay [16] addresses Nuclear receptor subfamily 4 group A member 2 (Homo sapiens) (UniProt P43354). Kind of assay: ATG_NURR1_TRANS: Attagene TRANS-FACTORIAL HepG2 Assay for human Nuclear Receptor Related Protein 1 (NURR1) (AID 2282985; active means hit-call score of the fitted dose curve at least 0.9, where 1 is the maximum). As to conditions: HepG2 Attagene TRANS reporter, mRNA readout. The gist of the method: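 Chimeric NR-Gal4 fusion activity measured in HepG2 after 24 h treatment. Reporter transcripts detected by RT-PCR and capillary electrophoresis fluorescence; positive-direction curve fitting against DMSO.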

Assay [17] in a line: ATG_M_32_TRANS: Attagene TRANS-FACTORIAL HepG2 Assay for M32 Transcription Factor (Internal Marker) (AID 2282984; active means hit-call score of the fitted dose curve at least 0.9, where 1 is the maximum;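 further: transcript level of a background control reporter unit measured by RT-PCR and capillary electrophoresis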). As to conditions: HepG2 Attagene TRANS M32 internal marker reporter. The gist of the method: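 After 24 h dosing of transfected HepG2 cells, total RNA was reverse-transcribed, reporter sequences PCR-amplified, 6-FAM labelled by primer extension and HpaI-digested before capillary electrophoresis. Signal increase over DMSO was fitted.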

Chain of Oxysterols receptor LXR-alpha (Homo sapiens) (Q13133 whole entry, looked up, the tested form may be a part): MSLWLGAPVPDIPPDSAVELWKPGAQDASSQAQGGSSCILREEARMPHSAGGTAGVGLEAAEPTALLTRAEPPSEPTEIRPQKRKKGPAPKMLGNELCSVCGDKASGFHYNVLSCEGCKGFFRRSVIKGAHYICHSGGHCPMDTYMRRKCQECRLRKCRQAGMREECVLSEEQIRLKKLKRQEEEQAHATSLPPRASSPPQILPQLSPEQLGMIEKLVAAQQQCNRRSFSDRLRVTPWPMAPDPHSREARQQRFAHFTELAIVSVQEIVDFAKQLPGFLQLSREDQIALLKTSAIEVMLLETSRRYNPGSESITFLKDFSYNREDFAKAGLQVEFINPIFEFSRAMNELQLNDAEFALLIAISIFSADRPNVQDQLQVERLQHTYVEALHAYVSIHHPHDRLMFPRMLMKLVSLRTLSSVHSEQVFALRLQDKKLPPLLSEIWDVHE
Chain of Myc proto-oncogene protein (Homo sapiens) (P01106 whole entry, looked up): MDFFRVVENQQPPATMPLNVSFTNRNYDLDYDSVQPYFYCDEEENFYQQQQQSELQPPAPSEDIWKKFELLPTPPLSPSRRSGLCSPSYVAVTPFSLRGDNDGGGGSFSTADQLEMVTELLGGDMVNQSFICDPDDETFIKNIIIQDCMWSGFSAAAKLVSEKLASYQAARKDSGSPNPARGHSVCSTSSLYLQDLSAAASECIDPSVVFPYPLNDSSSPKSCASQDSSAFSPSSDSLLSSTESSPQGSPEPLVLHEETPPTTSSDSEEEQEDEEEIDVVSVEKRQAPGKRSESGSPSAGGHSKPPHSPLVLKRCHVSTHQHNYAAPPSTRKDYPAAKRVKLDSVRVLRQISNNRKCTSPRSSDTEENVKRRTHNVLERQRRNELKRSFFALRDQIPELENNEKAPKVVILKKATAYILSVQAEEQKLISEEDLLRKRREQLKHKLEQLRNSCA
Chain of Bile acid receptor (Homo sapiens) (Q96RI1 whole entry, looked up, the tested form may be a part): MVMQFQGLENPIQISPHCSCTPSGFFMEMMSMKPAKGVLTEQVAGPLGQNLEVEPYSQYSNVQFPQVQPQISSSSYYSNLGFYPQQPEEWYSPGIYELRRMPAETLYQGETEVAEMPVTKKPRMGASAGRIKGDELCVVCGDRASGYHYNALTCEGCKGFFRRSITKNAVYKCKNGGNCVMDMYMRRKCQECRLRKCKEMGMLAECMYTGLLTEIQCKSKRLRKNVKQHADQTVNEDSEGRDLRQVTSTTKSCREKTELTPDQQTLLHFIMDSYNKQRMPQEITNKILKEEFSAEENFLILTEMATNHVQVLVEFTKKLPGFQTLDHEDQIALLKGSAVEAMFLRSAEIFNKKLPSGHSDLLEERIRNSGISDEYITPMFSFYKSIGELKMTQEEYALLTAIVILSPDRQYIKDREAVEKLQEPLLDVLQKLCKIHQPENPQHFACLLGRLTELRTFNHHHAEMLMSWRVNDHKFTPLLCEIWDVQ
Chain of Transcriptional activator Myb (Homo sapiens) (P10242 whole entry, looked up): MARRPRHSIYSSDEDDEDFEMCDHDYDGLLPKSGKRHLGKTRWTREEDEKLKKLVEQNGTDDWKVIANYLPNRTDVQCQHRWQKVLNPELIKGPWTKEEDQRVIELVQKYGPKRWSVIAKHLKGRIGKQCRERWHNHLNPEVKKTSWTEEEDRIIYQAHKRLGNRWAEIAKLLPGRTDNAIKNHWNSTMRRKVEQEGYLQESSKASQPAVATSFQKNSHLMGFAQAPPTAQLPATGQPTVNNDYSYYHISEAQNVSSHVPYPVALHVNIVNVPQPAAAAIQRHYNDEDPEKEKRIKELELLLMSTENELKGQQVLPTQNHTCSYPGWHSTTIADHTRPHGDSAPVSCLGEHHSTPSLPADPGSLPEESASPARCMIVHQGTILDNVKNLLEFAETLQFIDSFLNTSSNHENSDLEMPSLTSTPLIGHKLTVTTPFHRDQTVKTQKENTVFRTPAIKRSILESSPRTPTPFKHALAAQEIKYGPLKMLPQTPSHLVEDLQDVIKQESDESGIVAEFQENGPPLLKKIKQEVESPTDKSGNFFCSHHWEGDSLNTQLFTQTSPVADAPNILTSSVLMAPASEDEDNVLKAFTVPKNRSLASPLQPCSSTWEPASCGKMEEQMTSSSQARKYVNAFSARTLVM
Chain of Nuclear respiratory factor 1 (Homo sapiens) (Q16656 whole entry, looked up, the tested form may be a part): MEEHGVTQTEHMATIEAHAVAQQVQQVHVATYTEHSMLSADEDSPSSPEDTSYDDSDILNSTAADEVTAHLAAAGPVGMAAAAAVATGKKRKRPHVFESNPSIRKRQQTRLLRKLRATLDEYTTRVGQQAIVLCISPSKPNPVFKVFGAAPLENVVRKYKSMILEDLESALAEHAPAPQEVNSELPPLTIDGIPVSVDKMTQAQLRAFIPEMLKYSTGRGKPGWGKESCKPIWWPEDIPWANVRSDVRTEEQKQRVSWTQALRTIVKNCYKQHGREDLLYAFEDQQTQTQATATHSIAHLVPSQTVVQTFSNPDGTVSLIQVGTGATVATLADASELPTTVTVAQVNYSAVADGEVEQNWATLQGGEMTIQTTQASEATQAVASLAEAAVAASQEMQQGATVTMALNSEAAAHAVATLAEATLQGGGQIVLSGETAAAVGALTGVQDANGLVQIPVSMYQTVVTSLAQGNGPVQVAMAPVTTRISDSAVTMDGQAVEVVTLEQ
Chain of Nuclear receptor subfamily 4 group A member 2 (Homo sapiens) (P43354 whole entry, looked up, the tested form may be a part): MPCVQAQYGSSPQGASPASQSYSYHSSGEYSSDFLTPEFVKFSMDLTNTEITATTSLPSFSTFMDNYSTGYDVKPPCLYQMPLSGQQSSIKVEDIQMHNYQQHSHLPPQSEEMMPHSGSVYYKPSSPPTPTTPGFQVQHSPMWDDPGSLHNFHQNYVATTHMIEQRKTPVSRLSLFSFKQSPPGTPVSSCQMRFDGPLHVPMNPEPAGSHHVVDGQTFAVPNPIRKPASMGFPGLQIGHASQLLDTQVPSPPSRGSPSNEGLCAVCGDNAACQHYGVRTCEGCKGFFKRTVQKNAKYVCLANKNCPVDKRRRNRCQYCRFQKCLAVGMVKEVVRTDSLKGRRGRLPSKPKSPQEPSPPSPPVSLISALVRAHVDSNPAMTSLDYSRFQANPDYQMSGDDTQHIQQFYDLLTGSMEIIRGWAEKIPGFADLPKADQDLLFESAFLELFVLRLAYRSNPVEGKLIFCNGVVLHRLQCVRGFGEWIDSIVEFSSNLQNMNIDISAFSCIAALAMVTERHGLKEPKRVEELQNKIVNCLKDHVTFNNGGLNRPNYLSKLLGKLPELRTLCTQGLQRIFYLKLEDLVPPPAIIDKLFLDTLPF
Chain of Oxysterols receptor LXR-beta (Homo sapiens) (P55055 whole entry, looked up, the tested form may be a part): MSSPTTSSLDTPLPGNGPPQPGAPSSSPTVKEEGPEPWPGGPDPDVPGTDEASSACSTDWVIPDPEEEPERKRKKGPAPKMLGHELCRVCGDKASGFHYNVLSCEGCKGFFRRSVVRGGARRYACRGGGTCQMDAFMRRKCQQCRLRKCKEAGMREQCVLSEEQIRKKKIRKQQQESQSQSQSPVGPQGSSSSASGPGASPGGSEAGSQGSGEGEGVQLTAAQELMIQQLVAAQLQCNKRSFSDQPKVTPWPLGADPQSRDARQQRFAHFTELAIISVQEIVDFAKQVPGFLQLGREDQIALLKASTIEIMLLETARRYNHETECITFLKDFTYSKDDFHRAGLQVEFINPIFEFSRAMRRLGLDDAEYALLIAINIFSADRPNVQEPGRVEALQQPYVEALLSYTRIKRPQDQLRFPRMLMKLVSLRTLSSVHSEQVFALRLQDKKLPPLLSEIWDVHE
Chain of Hepatocyte nuclear factor 4-alpha (Homo sapiens) (P41235 whole entry, looked up, the tested form may be a part): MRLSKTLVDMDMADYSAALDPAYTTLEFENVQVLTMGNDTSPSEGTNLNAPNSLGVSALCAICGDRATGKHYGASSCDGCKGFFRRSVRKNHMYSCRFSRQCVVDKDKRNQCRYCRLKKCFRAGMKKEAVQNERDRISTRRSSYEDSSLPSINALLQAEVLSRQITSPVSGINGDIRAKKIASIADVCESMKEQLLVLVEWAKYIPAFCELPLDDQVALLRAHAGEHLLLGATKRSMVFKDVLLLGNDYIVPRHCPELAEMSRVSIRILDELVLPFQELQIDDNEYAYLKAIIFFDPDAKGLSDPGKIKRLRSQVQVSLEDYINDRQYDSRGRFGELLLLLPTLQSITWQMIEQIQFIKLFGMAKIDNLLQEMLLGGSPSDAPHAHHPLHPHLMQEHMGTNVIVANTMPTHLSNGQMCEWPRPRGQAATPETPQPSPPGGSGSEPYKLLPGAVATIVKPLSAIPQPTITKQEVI

Regarding `CCCCCCOc1ccc(N)cc1`, the result in assay [1], in assay [2], in assay [3], in assay [5], in assay [6] and in [7] was inactive. The result in [9] and in assay [10] was inactive. Moreover, the AC50 in assay [4] and in [8] was 100 µM (active) in each case.
As to `CC(c1cc(C(C)(C)C)cc(C(C)(C)C)c1O)c1cc(C(C)(C)C)cc(C(C)(C)C)c1O`, the figures for the AC50 in [1] and in assay [11] were 3.42 µM (active) and 0.464 µM (active), respectively. The molecule was called inactive in [2], in [3], in assay [4], in assay [5], in assay [6] and in [7]. In addition, the outcome in assay [8], in [10] and in assay [12] was inactive.
As to `O=S(=O)(O)c1ccc(N=Nc2c(O)ccc3ccccc23)cc1`, the molecule was classed as inactive in [13], in [14], in assay [15], in [16], in assay [3] and in assay [5]. Besides, the molecule was called inactive in assay [6], in assay [9] and in assay [10].
In the case of `CC(CC=O)CC(C)(C)C` (centres undefined), the molecule was called inactive in [13], in assay [14], in assay [16], in [3], in assay [4] and in assay [5]. Moreover, the molecule was called inactive in assay [6], in assay [8] and in [10].
For `CCC(C)(O)CCCC(C)C` (centres undefined), the outcome in assay [1], in assay [14], in assay [16], in assay [3], in assay [4] and in [5] was inactive. For the same molecule, the molecule was called inactive in assay [6], in [7], in [8], in assay [9] and in [10].
As to `COC(Cc1ccccc1)OC`, the result in [13], in assay [14], in assay [15], in [2], in assay [17] and in assay [16] was inactive. Moreover, the molecule was called inactive in assay [3], in assay [5], in assay [6] and in assay [8].
Turning to `C=CCCCCCCCCOC(C)=O`, the molecule was called inactive in [1], in assay [15], in assay [16], in assay [3], in [4] and in assay [5]. The call in [6], in assay [8] and in assay [9] was inactive.
For `C=CC(C)(CCC=C(C)C)OC(=O)C=Cc1ccccc1` (centres undefined), the call in [1], in [14], in assay [2], in [3], in assay [4] and in assay [5] was inactive. Moreover, the molecule was classed as inactive in assay [6], in assay [7], in assay [9] and in assay [10]. Further, in assay [8], the AC50 was 32.9 µM (active).
As for `CC(C)=NNC(N)=S`, the molecule was classed as inactive in assay [1], in assay [2], in assay [16], in assay [3], in assay [4] and in assay [5]. Further, the molecule was classed as inactive in assay [6], in assay [7], in assay [8], in assay [9] and in assay [10].
In the case of `CC(C=O)c1ccccc1` (centres undefined), the outcome in assay [1], in [15], in assay [2], in [17], in assay [16] and in [3] was inactive. The result in assay [4], in assay [5], in assay [6], in assay [7], in assay [8] and in [9] was inactive. Besides, the result in assay [10] was inactive.

The term AC50 denotes the midpoint of the concentration-response curve, whichever way the signal moves.
